Source: PubChem BioAssay (NCATS)
“And” between values parts separate entries of the source, which are not always exact repeats. Equal values may be shown once. Inconclusive results are not listed. The source made the active and inactive calls. Unless noted, the call rests on the fitted dose curve; in most records, active means well fitted curve in the direction sought with a large enough effect; inconclusive means small, poorly fitted or top-dose-only effect, or another doubt; inactive means no such curve, though single readings can be large; an effect the other way counts as inactive or inconclusive.

Columns and labels:
[1] = Cell Viability - SK-N-SH (AID 435; calls by dose curve;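 further: potency means the concentration at half of the fitted maximal effect; compound exposure lasted 40 h at 37 °C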); settings: SK-N-SH neuroblastoma cell viability qHTS
Summary of the method: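 SK-N-SH neuroblastoma cells (1500/well) treated 40 h at 37 °C in complete medium; viability read as cellular ATP by CellTiter-Glo luminescence. Normalized to DMSO and 100 uM tamoxifen; AC50 from Hill fits of qHTS concentration-response.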

[2] = Cell Viability - Renal Proximal Tubule (AID 545); settings: renal proximal tubule cells viability, primary cells of rat origin; activity change, negative = cytotoxicity: at 91.7 µM (top of the series); further: nearly all actives have a fitted effect of over 40% in size; further: potency means the concentration at half of the fitted maximal effect;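 on activity change, negative = cytotoxicity: 0% = DMSO only and -100% = 100 µM tamoxifen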
Summary of the method: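 Rat renal proximal tubule primary cells, 1000/well, exposed to compounds for 40 hr at 37 °C in complete medium; cellular ATP read by CellTiter-Glo luminescence. AC50 from concentration-response fitted with standard Hill equation.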

[3] = MultiTox-Fluor Cytotoxicity Assay - LYMP1-001 - Live Cells (AID 947); settings: LYMP1-001 lymphoblastoid cells, live-cell protease fluorescence viability; series mostly up to 92.2 µM;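 further: 0% = DMSO only and full inhibition = tetraoctylammonium bromide control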
[4] = Cell Viability - LYMP2-005 (AID 967); settings: LYMP2-005 lymphoblastoid cell viability; series mostly up to 92.2 µM;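 further: plate controls were DMSO only for no effect and 92 µM tetraoctylammonium bromide control for full effect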
Summary of the method: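 Human lymphoblastoid LYMP2-005 cells, 2,500 per well in complete medium, rested 5 h at 37C then compound-treated 24 h at 37C. Intracellular ATP read by CellTiter-Glo luminescence after 30 min at room temperature; AC50 from Hill-equation fits of concentration-response data.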

[5] = Cell Viability - LYMP2-009 (AID 968); settings: LYMP2-009 lymphoblastoid cell viability; series mostly up to 92.2 µM;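 further: 0% = DMSO alone and the full-kill end = tetraoctylammonium bromide at 92 µM; nearly all actives have a fitted effect of over 55% in size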
[6] = Cell Viability - LYMP2-015 (AID 971); settings: LYMP2-015 lymphoblastoid cell viability; series mostly up to 92.2 µM;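 further: 0% = DMSO only and full effect = 92 µM tetraoctylammonium bromide; nearly all actives have a fitted effect of over 55% in size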
Summary of the method: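 Luminescent ATP read-out (CellTiter-Glo) served as the viability measure after lymphoblastoid cells were exposed to compounds for 24 hours at 37 C. Concentration-response data were fitted with the Hill equation to give AC50.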

[7] = target: Glucocorticoid receptor (Homo sapiens) (UniProt P04150); test: qHTS assay for small molecule agonists of glucocorticoid receptor signaling (AID 588532; active means well fitted curve in the direction sought with a large enough effect in the signal ratio, with a control signal flat; the % refers to the signal ratio;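 further: 100% = dexamethasone at 0.1 µM and 0% = DMSO only wells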); settings: HeLa MMTV-bla, beta-lactamase ratio, agonist, 18 h; stronger effect = higher value; percent of dexamethasone control, DMSO zero
Sequence of Glucocorticoid receptor (Homo sapiens) (P04150 whole entry, looked up): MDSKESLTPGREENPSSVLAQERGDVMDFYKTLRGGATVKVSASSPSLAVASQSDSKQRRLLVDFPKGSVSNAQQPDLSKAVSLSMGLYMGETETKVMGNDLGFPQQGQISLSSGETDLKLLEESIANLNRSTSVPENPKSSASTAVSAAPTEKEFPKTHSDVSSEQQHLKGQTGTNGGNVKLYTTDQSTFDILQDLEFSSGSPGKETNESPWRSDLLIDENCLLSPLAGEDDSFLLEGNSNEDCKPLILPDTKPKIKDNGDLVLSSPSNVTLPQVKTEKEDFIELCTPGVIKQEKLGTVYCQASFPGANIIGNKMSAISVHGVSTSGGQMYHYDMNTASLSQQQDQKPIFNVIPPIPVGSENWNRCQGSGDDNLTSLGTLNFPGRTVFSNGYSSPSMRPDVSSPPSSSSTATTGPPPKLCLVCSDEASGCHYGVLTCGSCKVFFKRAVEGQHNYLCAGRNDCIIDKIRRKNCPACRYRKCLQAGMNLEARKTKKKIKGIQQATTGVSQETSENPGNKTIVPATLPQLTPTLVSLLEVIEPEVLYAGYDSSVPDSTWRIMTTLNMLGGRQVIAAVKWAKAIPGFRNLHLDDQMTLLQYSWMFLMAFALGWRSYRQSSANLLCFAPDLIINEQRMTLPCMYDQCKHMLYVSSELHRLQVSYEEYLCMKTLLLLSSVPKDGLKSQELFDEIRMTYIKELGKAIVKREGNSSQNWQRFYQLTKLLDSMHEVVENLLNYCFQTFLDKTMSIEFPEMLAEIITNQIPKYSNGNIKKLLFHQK
Summary of the method: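 MMTV-bla HeLa, beta-lactamase reporter; medium with 1% charcoal/dextran-stripped FBS; cpds up to 92 uM, 18 h, 37 C; CCF4 readout 460/530 nm; Hill fit → EC50, efficacy vs 0.1 uM dexamethasone = 100%.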

[8] = target: Voltage-gated inwardly rectifying potassium channel KCNH2 (Homo sapiens) (UniProt Q12809); test: qHTS Assay for Small Molecule Inhibitors of the Human hERG Channel Activity (AID 588834); settings: U2OS BacMam hERG, FluxOR thallium flux fluorescence; series mostly up to 92.2 µM;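 further: top concentration of the series differs between compounds; on the % scale 0 is the no-effect control and ±100 the full control effect; lower thallium flux fluorescence means stronger hERG block; nearly all actives have a fitted effect of over 50% in size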
Sequence of Voltage-gated inwardly rectifying potassium channel KCNH2 (Homo sapiens) (Q12809 whole entry, looked up): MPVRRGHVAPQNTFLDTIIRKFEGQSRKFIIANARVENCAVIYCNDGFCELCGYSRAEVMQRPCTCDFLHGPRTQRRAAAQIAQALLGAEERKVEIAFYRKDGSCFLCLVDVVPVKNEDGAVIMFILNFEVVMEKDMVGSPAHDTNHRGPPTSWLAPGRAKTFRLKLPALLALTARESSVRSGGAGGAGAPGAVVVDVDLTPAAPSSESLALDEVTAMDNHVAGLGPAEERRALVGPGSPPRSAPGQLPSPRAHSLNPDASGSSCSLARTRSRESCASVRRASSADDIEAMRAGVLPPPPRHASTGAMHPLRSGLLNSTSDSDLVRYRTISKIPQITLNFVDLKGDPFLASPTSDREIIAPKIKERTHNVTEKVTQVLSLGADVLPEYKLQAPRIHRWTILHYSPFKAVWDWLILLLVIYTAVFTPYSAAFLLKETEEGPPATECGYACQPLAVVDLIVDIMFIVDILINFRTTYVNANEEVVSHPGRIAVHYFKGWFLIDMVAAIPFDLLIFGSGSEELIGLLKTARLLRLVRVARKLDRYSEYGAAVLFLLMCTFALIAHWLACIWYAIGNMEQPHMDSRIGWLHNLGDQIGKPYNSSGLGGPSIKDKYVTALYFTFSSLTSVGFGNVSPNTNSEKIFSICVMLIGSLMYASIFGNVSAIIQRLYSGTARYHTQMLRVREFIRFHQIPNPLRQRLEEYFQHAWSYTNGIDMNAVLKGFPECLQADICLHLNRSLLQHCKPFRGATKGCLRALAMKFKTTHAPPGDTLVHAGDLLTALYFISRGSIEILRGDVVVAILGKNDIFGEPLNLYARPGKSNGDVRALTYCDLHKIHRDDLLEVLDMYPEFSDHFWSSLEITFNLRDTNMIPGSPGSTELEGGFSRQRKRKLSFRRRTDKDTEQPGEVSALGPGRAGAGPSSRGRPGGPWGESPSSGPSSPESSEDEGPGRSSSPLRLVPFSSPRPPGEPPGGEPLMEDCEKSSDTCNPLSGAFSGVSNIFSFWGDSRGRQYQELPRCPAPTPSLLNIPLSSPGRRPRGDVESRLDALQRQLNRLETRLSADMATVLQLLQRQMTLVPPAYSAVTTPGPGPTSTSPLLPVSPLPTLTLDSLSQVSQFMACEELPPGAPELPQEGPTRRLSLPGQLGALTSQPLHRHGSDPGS
Summary of the method: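 U2OS cells BacMam-transduced with hERG, 2000 cells/well, compound ~10 min at 37 °C before stimulation buffer. FluxOR thallium flux fluorescence read kinetically on FDSS; decrease indicates block; AC50 from Hill fits.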

[9] = target: Nuclear receptor subfamily 1 group I member 2 (Rattus norvegicus) (UniProt Q9R1A7); test: qHTS assay for small molecule activators of the rat pregnane X receptor (rPXR) signaling pathway (AID 651751; call rule not given here; further: 0% is about no effect); settings: rPXR reporter cells, luciferase (One-Glo), 24 h
Sequence of Nuclear receptor subfamily 1 group I member 2 (Rattus norvegicus) (Q9R1A7 whole entry, looked up): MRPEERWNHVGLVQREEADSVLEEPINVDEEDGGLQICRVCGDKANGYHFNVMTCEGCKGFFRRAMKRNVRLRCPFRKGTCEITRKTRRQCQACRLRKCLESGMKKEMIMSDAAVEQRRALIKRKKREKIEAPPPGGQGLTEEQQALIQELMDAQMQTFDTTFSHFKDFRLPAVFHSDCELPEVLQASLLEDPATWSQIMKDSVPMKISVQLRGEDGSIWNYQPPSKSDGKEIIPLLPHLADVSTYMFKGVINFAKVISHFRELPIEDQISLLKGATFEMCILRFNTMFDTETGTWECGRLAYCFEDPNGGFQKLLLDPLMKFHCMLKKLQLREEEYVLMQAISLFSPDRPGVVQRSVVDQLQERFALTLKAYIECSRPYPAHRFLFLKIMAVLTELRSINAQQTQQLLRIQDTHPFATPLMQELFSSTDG

[10] = Cell Viability - Hek293 (AID 427;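 active means compounds whose dose-response curve shows a full or clear partial loss of cell viability, called from curve shape rather than a numeric limit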;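 further: potency means the concentration at half of the fitted maximal effect; cells exposed to compound for 40 hours at 37 °C before reading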); settings: qHTS
Summary of the method: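 HEK293 cells in complete medium were exposed to compound for 40 hr at 37 °C, then cellular ATP was read by CellTiter-Glo luminescence. Data were normalized to DMSO (basal) and 100 uM tamoxifen (100% inhibition), and AC50 came from Hill fits.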

[11] = Cell Viability - LYMP2-019 (AID 973); settings: LYMP2-019 lymphoblastoid cell line viability; series mostly up to 92.2 µM;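 further: 0% = DMSO alone and full effect = 92 µM tetraoctylammonium bromide; nearly all actives have a fitted effect of over 55% in size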
Summary of the method: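 Luminescent ATP read-out (CellTiter-Glo, 30 min room temperature) served as the viability measure after 24 hr treatment of lymphoblastoid cells at 37 C. Concentration-response data were fitted to the Hill equation for AC50.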

[12] = Cell Viability - LYMP2-006 (AID 978); settings: LYMP2-006 lymphoblastoid cell viability, qHTS; series mostly up to 92.2 µM; further: on the % scale 0 is the no-effect control and ±100 the full control effect; nearly all actives have a fitted effect of over 60% in size
Summary of the method: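 Human lymphoblastoid cells (LYMP2-006), 2500/well in complete medium, were treated with compound for 24 hr at 37 C. Cellular ATP was read by CellTiter-Glo luminescence after 30 min, and AC50 values came from Hill-equation fits of concentration-response data.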

[13] = Cell Viability - LYMP2-010 (AID 981); settings: LYMP2-010 lymphoblastoid cell viability, qHTS; series mostly up to 92.2 µM; further: on the % scale 0 is the no-effect control and ±100 the full control effect; nearly all actives have a fitted effect of over 55% in size
Summary of the method: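 Luminescent ATP signal (CellTiter-Glo) served as the viability read-out. Cells of the human lymphoblastoid line were treated with compound over a concentration range for 24 hours at 37 C, and AC50 values came from Hill-equation modeling.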

[14] = qHTS assay for small molecule agonists of retinoid X receptor alpha signaling (AID 588544); settings: HEK293T RXRa-UAS-bla, beta-lactamase reporter, 18 h; 530 nm emission
[15] = target: Thyroid hormone receptor beta (Homo sapiens) (UniProt P10828); test: qHTS assay for small molecule agonists of thyroid hormone receptor beta signaling (AID 588545; calls by dose curve;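 further: 0% = DMSO only and 100% = 10 nM T3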); settings: TR-UAS-bla GripTite HEK 293, beta-lactamase ratio, agonist mode, 18 h; series mostly up to 76.7 µM
Sequence of Thyroid hormone receptor beta (Homo sapiens) (P10828 whole entry, looked up): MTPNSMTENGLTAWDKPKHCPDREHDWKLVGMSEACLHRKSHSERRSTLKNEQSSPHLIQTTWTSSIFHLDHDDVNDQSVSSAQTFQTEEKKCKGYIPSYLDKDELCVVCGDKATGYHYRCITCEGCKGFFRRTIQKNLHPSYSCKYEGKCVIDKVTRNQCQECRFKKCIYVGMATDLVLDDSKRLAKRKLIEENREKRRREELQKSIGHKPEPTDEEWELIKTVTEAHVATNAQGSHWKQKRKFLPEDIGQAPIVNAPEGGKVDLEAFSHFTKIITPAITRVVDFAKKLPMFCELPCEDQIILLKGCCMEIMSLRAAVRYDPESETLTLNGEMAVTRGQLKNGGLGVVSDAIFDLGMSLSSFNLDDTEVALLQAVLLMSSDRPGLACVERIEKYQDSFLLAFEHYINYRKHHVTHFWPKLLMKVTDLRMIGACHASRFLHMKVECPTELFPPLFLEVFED
Summary of the method: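 TR-UAS-bla-GripTite HEK 293 cells in medium with 2% charcoal/dextran FBS, 0.1 mM NEAA and 1 mM sodium pyruvate were treated with titrated compounds for 18 hrs at 37 C. Beta-lactamase reporter was read with CCF4 dye (ex 405, em 460/530 nm); EC50 from Hill fits.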

[16] = target: Thyroid hormone receptor beta (Homo sapiens) (UniProt P10828); test: qHTS assay for small molecule antagonists of thyroid hormone receptor beta signaling (AID 588547; active means well fitted inhibition curve with a large enough effect in the signal ratio, with a control signal flat, not every such curve was filed as active; the % refers to the signal ratio;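 further: cells stimulated with 0.4 nM T3 agonist during compound exposure; on the % scale 0 is the no-effect control and ±100 the full control effect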); settings: TR-UAS-bla HEK293, beta-lactamase ratio, antagonist mode, 18 h
Summary of the method: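 TR-UAS-bla GripTite HEK293 cells in 2% charcoal/dextran FBS medium were preincubated 4 h at 37 C, given compound (0.59 nM to 92 uM) plus 0.4 nM T3 (final) for 18 h, then CCF4 for 2 h at RT; Hill fit gave IC50.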

[17] = qHTS assay for small molecule disruptors of the mitochondrial membrane potential - 5 hr assay (AID 651755; calls by dose curve; further: on the % scale 0 is the no-effect control and ±100 the full control effect; nearly all actives have a fitted effect of over 40% in size); settings: JC-1-type ratio dye; series mostly up to 92.2 µM
Summary of the method: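 HepG2 cells, attached overnight at 37C, were exposed to compound or DMSO for 5 hr at 37C, 5% CO2. Mito-MPS dye was then added for 30 min, and fluorescence read at 490/535 nm (monomers) and 540/590 nm (aggregates).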

[18] = qHTS assay for small molecule antagonists of the retinoid-related orphan receptor gamma (ROR-gamma) signaling pathway - cell viability counter screen (AID 720652; active means well fitted curve in the direction sought with a large enough effect in the repeat runs; an effect the other way counts as inactive or inconclusive;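 further: compound exposure lasted 16 hr before ATP read; on the % scale 0 is the no-effect control and ±100 the full control effect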); settings: RORgamma reporter cell line viability counter screen; series mostly up to 92.2 µM
Summary of the method: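 Luminescence from CellTiter-Glo after 30 min at room temperature reported cellular ATP as the cytotoxicity measure. Cells were the CHO reporter line with doxycycline-induced ROR-gamma expression, exposed to compound for 16 hr at 37 C.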

[19] = MultiTox-Fluor Cytotoxicity Assay - LYMP1-002 - Dead Cells (AID 960); settings: LYMP1-002 lymphoblastoid cells, dead-cell protease fluorescence; series mostly up to 46.1 µM; further: nearly all actives have a fitted effect of over 60% in size
Summary of the method: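 LYMP1-002 cells 2500/well; 5 hr 37 C pre-incubation; compound 16 hr 37 C; MultiTox-Fluor reagent 60 min RT; dead-cell fluor Ex/Em 485/520. Norm. to DMSO (0%) vs 15 uM tetraoctylammonium bromide (100%); Hill AC50.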

[20] = qHTS assay for small molecule disruptors of the mitochondrial membrane potential - 1 hr assay (AID 651754; calls by dose curve; further: on the % scale 0 is the no-effect control and ±100 the full control effect; nearly all actives have a fitted effect of over 35% in size); settings: series mostly up to 92.2 µM
Summary of the method: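 HepG2, 2,000 cells/well, overnight attachment; cpd or DMSO 1 hr, 37C/5% CO2; Mito-MPS dye 30 min, 37C; fluorescence monomer (490/535) and aggregate (540/590).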

C[C@@H]1CC2(OC(O)[C@]3(C)O[C@H]23)O[C@H]2C[C@@]3(C)[C@@H]4CC[C@H]5C(C)(C)C(O[C@@H]6OC[C@@H](O)[C@H](O)[C@H]6O)CC[C@@]56C[C@@]46CC[C@]3(C)[C@@H]12 (stereo not given in full)
active: Potency [2] 31.6 µM
inactive: Potency [1] > 92 µM | Potency [3] | Potency [4] | Potency [5] | Potency [6] | activation [7] 1.76% | Potency [8] | max response [9] -9.9%

C1CCCNCC1
-9.69%: max response [14]
inactive: Potency [10] > 92 µM | Potency [1] > 92 µM | Potency [2] | Potency [3] | Potency [4] | Potency [5] | Potency [6] | Potency [11] | Potency [12] | Potency [13] | activation [7] 8.29% | Potency [15] | activity change % (negative = inhibition) [16] -19.9% | Potency [8] | Potency [17] | Potency [18] | max response [9] 1.16%

Cc1ccc(S(N)(=O)=O)cc1
inactive: Potency [10] > 92 µM | Potency [1] > 92 µM | Potency [2] | Potency [3] | Potency [19] | Potency [4] | Potency [5] | Potency [6] | Potency [11] | Potency [12] | Potency [13] | activation [7] 1.06% and -7.61% | Potency [15] | activity change % (negative = inhibition) [16] 17.3% and -1.91% | Potency [8] | Potency [20] | Potency [17] | Potency [18] | max response [9] -1.87% and 3.62%
-3.23% and -4.03%: max response [14]

CC(=O)c1ccc(Cl)c(Cl)c1Cl
inactive: Potency [10] > 92 µM | Potency [1] > 92 µM | Potency [2] | Potency [3] | Potency [19] | Potency [4] | Potency [5] | Potency [6] | Potency [11] | Potency [12] | Potency [13] | activation [7] 1.81% | activity change % (negative = inhibition) [16] -12.3% | Potency [8] | Potency [20] | Potency [17] | Potency [18] | max response [9] -2.86%
-2.84%: max response [14]

CC(C)OCC1CO1 (stereo not given)
-12.5%: max response [14]
inactive: Potency [10] > 92 µM | Potency [1] > 92 µM | Potency [2] | Potency [3] | Potency [4] | Potency [5] | Potency [6] | Potency [11] | Potency [12] | Potency [13] | activation [7] -3.64% | Potency [15] | activity change % (negative = inhibition) [16] 8.25% | Potency [8] | Potency [20] | Potency [17] | Potency [18] | max response [9] 3.69%

Nc1cc(C(=O)O)c(O)c(S(=O)(=O)O)c1
inactive: Potency [10] > 92 µM | Potency [1] > 92 µM | Potency [2] | Potency [3] | Potency [19] | Potency [4] | Potency [5] | Potency [6] | Potency [11] | Potency [12] | Potency [13] | activation [7] 1.03% | Potency [15] | activity change % (negative = inhibition) [16] -10.1% | Potency [8] | Potency [20] | Potency [17] | Potency [18] | max response [9] 1.39%
11.2%: max response [14]
